# Assay results published in the supplement of paper PMC8728848.
# About 410 targets per protein were measured; listed, in parts, are those with the strongest signals and a random draw of the rest.
# Key:
# Experiment in all cases: glycan array binding signal (z-score within array); higher = stronger binding
# Conditions in all cases: glycan notation: IUPAC condensed, linker removed
# [1] = biological target: Fuc(a1-2)Gal(b1-3)GalNAc
# Procedure, shortened: (§1)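 The binding signal is a Z-score computed within each array. Data were drawn from 3228 arrays in the Consortium for Functional Glycomics database, restricted to those with a known protein sequence. Scores were averaged over arrays of the same protein sequence at different concentrations or buffers, and over linkers, and negative values can be taken as non-binding.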
# [2] = biological target: Fuc(a1-2)Gal(b1-3)GlcNAc(b1-3)[Fuc(a1-2)Gal(b1-3)GlcNAc(b1-6)]GalNAc
# Procedure, shortened: as §1
# [3] = biological target: Fuc(a1-2)[Gal(a1-3)]Gal(b1-3)GlcNAc(b1-6)GalNAc
# Procedure, shortened: as §1
# [4] = biological target: Fuc(a1-2)[Gal(a1-3)]Gal(b1-4)[Fuc(a1-3)]GlcNAc(b1-3)GalNAc
# Procedure, shortened: as §1
# [5] = biological target: Fuc(a1-3)[Gal(b1-4)]GlcNAc
# Procedure, shortened: as §1
# [6] = biological target: Fuc(a1-3)[Gal(b1-4)]GlcNAc(b1-6)GalNAc
# Procedure, shortened: as §1
# [7] = biological target: Fuc(a1-3)[Gal(b1-4)]GlcNAc(b1-6)[Gal(b1-3)GlcNAc(b1-3)]Gal(b1-4)Glc
# Procedure, shortened: as §1
# [8] = biological target: Fuc(a1-3)[Gal3S(b1-4)]GlcNAc6S
# Procedure, shortened: as §1
# [9] = biological target: Gal(a1-3)Gal(b1-4)Glc
# Procedure, shortened: as §1
# [10] = biological target: Gal(b1-3)GalNAc(b1-3)Gal(a1-4)Gal(b1-4)Glc
# Procedure, shortened: as §1
# [11] = biological target: Gal(b1-3)[GlcNAc(b1-6)]GalNAc
# Procedure, shortened: as §1
# [12] = biological target: Gal(b1-4)GlcNAc(b1-2)Man(a1-3)[GlcNAc(b1-4)][Gal(b1-4)GlcNAc(b1-2)Man(a1-6)]Man(b1-4)GlcNAc(b1-4)GlcNAc
# Procedure, shortened: as §1
# [13] = biological target: Gal(b1-4)GlcNAc(b1-2)[Gal(b1-4)GlcNAc(b1-6)]Man(a1-6)[Gal(b1-4)GlcNAc(b1-2)Man(a1-3)]Man(b1-4)GlcNAc(b1-4)GlcNAc
# Procedure, shortened: as §1
# [14] = biological target: Gal(b1-4)GlcNAc(b1-2)[Gal(b1-4)GlcNAc(b1-6)]Man(a1-6)[GlcNAc(b1-4)][Gal(b1-4)GlcNAc(b1-2)[Gal(b1-4)GlcNAc(b1-4)]Man(a1-3)]Man(b1-4)GlcNAc(b1-4)[Fuc(a1-6)]GlcNAc
# Procedure, shortened: as §1
# [15] = biological target: Gal(b1-4)GlcNAc(b1-3)Gal(b1-4)GlcNAc(b1-2)Man(a1-3)[Gal(b1-4)GlcNAc(b1-3)Gal(b1-4)GlcNAc(b1-2)Man(a1-6)]Man(b1-4)GlcNAc(b1-4)[Fuc(a1-6)]GlcNAc
# Procedure, shortened: as §1
# [16] = biological target: Gal(b1-4)GlcNAc(b1-3)Gal(b1-4)GlcNAc(b1-2)[Gal(b1-4)GlcNAc(b1-3)Gal(b1-4)GlcNAc(b1-6)]Man(a1-6)[Gal(b1-4)GlcNAc(b1-3)Gal(b1-4)GlcNAc(b1-2)Man(a1-3)]Man(b1-4)GlcNAc(b1-4)[Fuc(a1-6)]GlcNAc
# Procedure, shortened: as §1
# [17] = biological target: Gal(b1-4)GlcNAc(b1-3)Gal(b1-4)GlcNAc(b1-3)Gal(b1-4)GlcNAc(b1-2)Man(a1-3)[Gal(b1-4)GlcNAc(b1-3)Gal(b1-4)GlcNAc(b1-3)Gal(b1-4)GlcNAc(b1-2)Man(a1-6)]Man(b1-4)GlcNAc(b1-4)GlcNAc
# Procedure, shortened: as §1
# [18] = biological target: Gal(b1-4)GlcNAc(b1-3)Gal(b1-4)GlcNAc(b1-3)Gal(b1-4)GlcNAc(b1-2)[Gal(b1-4)GlcNAc(b1-3)Gal(b1-4)GlcNAc(b1-3)Gal(b1-4)GlcNAc(b1-6)]Man(a1-6)[Gal(b1-4)GlcNAc(b1-3)Gal(b1-4)GlcNAc(b1-3)Gal(b1-4)GlcNAc(b1-2)Man(a1-3)]Man(b1-4)GlcNAc(b1-4)[Fuc(a1-6)]GlcNAc
# Procedure, shortened: as §1
# [19] = biological target: Gal(b1-4)GlcNAc(b1-3)Gal(b1-4)GlcNAc(b1-3)Gal(b1-4)GlcNAc(b1-3)Gal(b1-4)GlcNAc(b1-2)Man(a1-3)[Gal(b1-4)GlcNAc(b1-3)Gal(b1-4)GlcNAc(b1-3)Gal(b1-4)GlcNAc(b1-3)Gal(b1-4)GlcNAc(b1-2)Man(a1-6)]Man(b1-4)GlcNAc(b1-4)[Fuc(a1-6)]GlcNAc
# Procedure, shortened: as §1
# [20] = biological target: Gal3S6S(b1-4)GlcNAc6S
# Procedure, shortened: as §1
# [21] = biological target: GalNAc(a1-3)GalNAc(b1-3)Gal(a1-4)Gal(b1-4)GlcNAc
# Procedure, shortened: as §1
# [22] = biological target: GalNAc(b1-4)Gal(b1-4)Glc
# Procedure, shortened: as §1
# [23] = biological target: GalNAc(b1-6)GalNAc
# Procedure, shortened: as §1
# [24] = biological target: GlcNAc(a1-4)Gal(b1-4)GlcNAc(b1-3)Gal(b1-4)GlcNAc
# Procedure, shortened: as §1
# [25] = biological target: GlcNAc(a1-4)Gal(b1-4)GlcNAc(b1-3)Gal(b1-4)[Fuc(a1-3)]GlcNAc(b1-3)Gal(b1-4)[Fuc(a1-3)]GlcNAc
# Procedure, shortened: as §1
# [26] = biological target: GlcNAc(b1-3)Gal(b1-4)GlcNAc(b1-2)Man(a1-3)[GlcNAc(b1-3)Gal(b1-4)GlcNAc(b1-2)Man(a1-6)]Man(b1-4)GlcNAc(b1-4)GlcNAc
# Procedure, shortened: as §1
# [27] = biological target: GlcNAc(b1-3)Gal(b1-4)GlcNAc(b1-3)Gal(b1-4)GlcNAc(b1-2)Man(a1-3)[GlcNAc(b1-3)Gal(b1-4)GlcNAc(b1-3)Gal(b1-4)GlcNAc(b1-2)Man(a1-6)]Man(b1-4)GlcNAc(b1-4)GlcNAc
# Procedure, shortened: as §1
# [28] = biological target: GlcNAc(b1-3)Gal(b1-4)GlcNAc(b1-3)Gal(b1-4)GlcNAc(b1-2)[GlcNAc(b1-3)Gal(b1-4)GlcNAc(b1-3)Gal(b1-4)GlcNAc(b1-6)]Man(a1-6)[GlcNAc(b1-3)Gal(b1-4)GlcNAc(b1-3)Gal(b1-4)GlcNAc(b1-2)Man(a1-3)]Man(b1-4)GlcNAc(b1-4)[Fuc(a1-6)]GlcNAc
# Procedure, shortened: as §1
# [29] = biological target: GlcNAc(b1-3)Gal(b1-4)GlcNAc(b1-3)Gal(b1-4)GlcNAc(b1-3)Gal(b1-4)GlcNAc(b1-2)Man(a1-3)[GlcNAc(b1-3)Gal(b1-4)GlcNAc(b1-3)Gal(b1-4)GlcNAc(b1-3)Gal(b1-4)GlcNAc(b1-2)Man(a1-6)]Man(b1-4)GlcNAc(b1-4)GlcNAc
# Procedure, shortened: as §1
# [30] = biological target: GlcNAc(b1-3)Gal(b1-4)GlcNAc(b1-3)Gal(b1-4)GlcNAc(b1-3)Gal(b1-4)GlcNAc(b1-2)Man(a1-3)[GlcNAc(b1-3)Gal(b1-4)GlcNAc(b1-3)Gal(b1-4)GlcNAc(b1-3)Gal(b1-4)GlcNAc(b1-2)Man(a1-6)]Man(b1-4)GlcNAc(b1-4)[Fuc(a1-6)]GlcNAc
# Procedure, shortened: as §1
binder,measurement,setting,value
BIp1-His (Cryptococcus neoformans) (protein) MFTKIFVALFAATAVLSAPVESAEKRITHTGRATFYSPSVGIGACGWQNTDEELVVALNAPQYALNADHNCGQSVRITNEQNGNQEIAKVVDLCPGCNDGDLDMSPALFGALNNNDFDQGVFPISWNFLPRDDTSSSN,glycan array binding signal (z-score),[1],-0.387
same,glycan array binding signal (z-score),[2],-0.401
same,glycan array binding signal (z-score),[3],-0.487
same,glycan array binding signal (z-score),[4],0.249
same,glycan array binding signal (z-score),[5],0.066
same,glycan array binding signal (z-score),[6],-0.576
same,glycan array binding signal (z-score),[7],-0.013
same,glycan array binding signal (z-score),[8],-0.121
same,glycan array binding signal (z-score),[9],-0.171
same,glycan array binding signal (z-score),[10],0.446
same,glycan array binding signal (z-score),[11],0.127
same,glycan array binding signal (z-score),[12],-0.105
same,glycan array binding signal (z-score),[13],0.266
same,glycan array binding signal (z-score),[14],-0.02
same,glycan array binding signal (z-score),[15],2.12
same,glycan array binding signal (z-score),[16],0.623
same,glycan array binding signal (z-score),[17],1.97
same,glycan array binding signal (z-score),[18],3.26
same,glycan array binding signal (z-score),[19],2.08
same,glycan array binding signal (z-score),[20],1.12
same,glycan array binding signal (z-score),[21],-0.181
same,glycan array binding signal (z-score),[22],0.482
same,glycan array binding signal (z-score),[23],-0.887
same,glycan array binding signal (z-score),[24],-0.297
same,glycan array binding signal (z-score),[25],2.19
same,glycan array binding signal (z-score),[26],-0.301
same,glycan array binding signal (z-score),[27],1.87
same,glycan array binding signal (z-score),[28],2.23
same,glycan array binding signal (z-score),[29],2.51
same,glycan array binding signal (z-score),[30],3.44
